Assay results taken from PubChem BioAssay (NCATS).
Inconclusive results are not listed. Active and inactive are the calls of the source. Calls come from the whole dose curve; as a rule, active = well fitted curve in the direction sought with a large enough effect; inconclusive = small, poorly fitted or top-dose-only effect, or another doubt; inactive = no such curve, though single readings can be large; an effect the other way counts as inactive or inconclusive.

Legend:
[1] = target: Phospholipid hydroperoxide glutathione peroxidase GPX4 (Homo sapiens) (UniProt P36969); experiment: Primary qHTS Assay for Inhibitors of Recombinant Selenoprotein Glutathione Peroxidase 4 (GPX4) (AID 1845192); note: nearly all actives have a fitted effect of over 65% in size; note: potency is the fitted concentration of half-maximal effect; for activity change, negative = inhibition: series mostly up to about 50 µM; % is set by controls: 0 for no effect and ±100 for the full control effect
Method in brief: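 GR-coupled readout: 100 nM GR, 1 mM GSH, 0.5 mM NADPH; NADPH fluorescence (ex 340/em 450 nm) read at t=0 and after 15 min RT. GPX4 200 nM, preincubated 30 min with compound; substrate 0.5 mM CHP.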

[2] = target: Luciferin 4-monooxygenase (Photinus pyralis) (UniProt P08659); experiment: Primary firefly luciferase (FLuc) qHTS assay for identification of artifact compounds. (AID 1845220); note: nearly all actives have a fitted effect of over 60% in size; note: potency is the fitted concentration of half-maximal effect;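 for activity change, negative = inhibition: series mostly up to about 54 µM; plate controls were DMSO vehicle for no effect and no enzyme for full effect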
Method in brief: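 qHTS, 15 min compound preincubation with substrate (10 uM luciferin, 10 uM ATP) at RT, then 10 nM FLuc; 5 min; luminescence; % inhibition vs no-enzyme/DMSO controls, 4-parameter Hill fit.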

[3] = Primary fluorescence-based thiol-reactive (MSTI) qHTS assay for identification of artifact compounds. (AID 1845221); note: nearly all actives have a fitted effect of over 65% in size; note: potency is the fitted concentration of half-maximal effect;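 for activity change, negative = thiol reactive: series mostly up to about 54 µM; thiol-reactive compounds lower the probe fluorescence signal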
Method in brief: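 Reactivity toward the thiol probe MSTI (4 uM) is scored by fluorescence at Ex/Em 525/598 nm after 1 h at room temperature. Acetyl-MSTI and MSTI define the activity scale.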

[4] = system: Nanoluciferase (engineered Oplophorus gracilirostris luciferase); experiment: Primary Nanoluciferase (NLuc) qHTS assay for identification of artifact compounds. (AID 1845222);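 note: series mostly up to about 54 µM; 0% = DMSO and -100% = no enzyme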
Method in brief: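 Luminescence read-out of secreted NLuc in S16 cell conditioned medium (1:55); compounds tested with 15 min RT preincubation, then Nano-Glo substrate 1:100, 5 min. % inhibition vs no-enzyme and DMSO controls, 4-parameter Hill fit.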

[5] = Primary redox qHTS assay for identification of artifact compounds. (AID 1845223);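 note: 0% = DMSO and 100% = reference compound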
Method in brief: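 Amplex Red (25 uM) and HRP (250 mU/mL) in HBSS, with compounds for 15 min, then 250 uM DTT for 30 min, room temperature, dark. Fluorescence 525/598 nm read; normalized to DMSO and 10 uM DA3003; Hill fit.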

Sequence of Phospholipid hydroperoxide glutathione peroxidase GPX4 (Homo sapiens) (P36969 whole entry, looked up): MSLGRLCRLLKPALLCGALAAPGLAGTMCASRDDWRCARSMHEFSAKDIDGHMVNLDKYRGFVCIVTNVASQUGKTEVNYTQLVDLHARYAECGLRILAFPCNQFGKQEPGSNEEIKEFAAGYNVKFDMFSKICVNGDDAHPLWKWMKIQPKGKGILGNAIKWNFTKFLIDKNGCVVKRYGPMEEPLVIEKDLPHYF

Cc1cc(OCCCS(C)(=O)=O)cc(C)c1-c1cccc(COc2ccc(C3=CC(=O)NS3=O)cc2)c1 (stereo unspecified)
inactive: Potency [1] | Potency [2] | Potency [3] | Potency [4] | Potency [5]

O=C(NCc1cccs1)c1cc2nc(-c3ccco3)cc(C(F)(F)Cl)n2n1
inactive: Potency [1] | Potency [2] | Potency [4] | Potency [5]

CNC1CN(c2ccc3c(=O)c(C(=O)O)cn(-c4nccs4)c3n2)CC1OC (stereo unspecified)
inactive: activity change, negative = inhibition [1] -2.33% [at 9.73 µM] | activity change, negative = inhibition [2] -6.28% [at 11.6 µM] | activity change, negative = thiol reactive [3] -3.65% [at 11.5 µM] | redox activity (% of DA3003) [5] -6.95% [at 11.5 µM]

COc1cc(CCc2cc(NC(=O)c3ccc(N4CC(C)NC(C)C4)cc3)n[nH]2)cc(OC)c1 (stereo unspecified)
inactive: Potency [1] | Potency [2] | Potency [3] | Potency [5]

CC1=C(c2ccc(NC(=O)c3c(F)cccc3F)cc2)CN(c2nccs2)CC1
inactive: Potency [1] | Potency [2] | Potency [3] | Potency [4] | Potency [5]

Cc1c(NC(=O)OCC2COCCN2)cn2ncnc(Nc3ccc4c(cnn4Cc4cccc(F)c4)c3)c12 (stereo unspecified)
inactive: Potency [1] | Potency [2] | Potency [3] | Potency [4] | Potency [5]

CCn1c(N)c(C(=O)NC)c(=O)c2ccc(C#CC(C)(O)COC)nc21 (stereo unspecified)
inactive: Potency [1] | Potency [2] | Potency [3] | Potency [4] | Potency [5]

O=C1C[C@]23C=CCN4CCC5c6cc7c(cc6N1[C@@]5(CC2)C43)OCO7 (stereo partly specified)
inactive: Potency [1] | Potency [2] | Potency [4] | Potency [5]

O=C(Nc1ccccc1Br)NC1CCN(c2ccc(C(F)(F)F)cn2)C1 (stereo unspecified)
inactive: Potency [1] | Potency [2] | Potency [3] | Potency [4] | Potency [5]

CCC(C)c1ccc(NC(=O)Cn2cnc3c2c(=O)n(C)c(=O)n3C)cc1 (stereo unspecified)
inactive: Potency [1] | Potency [2] | Potency [3] | Potency [4] | Potency [5]

CCNC1(C(N)=O)CCN(c2ncnc3c2nc(-c2ccccc2Cl)n3-c2ccc(Cl)cc2)CC1
inactive: Potency [1] | Potency [2] | Potency [3] | Potency [4] | Potency [5]

CCN(c1cc(-c2ccc(CN3CCOCC3)cc2)cc(C(=O)NCc2c(C)cc(C)[nH]c2=O)c1C)C1CCOCC1
inactive: Potency [1] | Potency [2] | Potency [3] | Potency [5]

Cc1ccc(C2(C(=O)N3CCC(n4nc(-c5ccccc5)oc4=O)CC3)CC2)cc1
inactive: Potency [1] | Potency [2] | Potency [3] | Potency [5]

C=C1CC2OC(=O)C(COC)C2C(OC(=O)/C(C)=C\C)CC2(C)OC1=CC2=O (stereo unspecified)
inactive: Potency [1] | Potency [2] | Potency [3] | Potency [4] | Potency [5]

CCN(Cc1cc(Nc2nc(C)cn3c(-c4cn[nH]c4)cnc23)sn1)C(C)(C)CO
inactive: Potency [1] | Potency [2] | Potency [3] | Potency [5]

Nc1nc2c(s1)CCN(Cc1ccc(Cl)cc1)CC2
inactive: Potency [1] | Potency [2] | Potency [4] | Potency [5]

CC1CCC(=O)CC(SCC(O)C(=O)O)CCC(=O)O1 (stereo unspecified)
inactive: Potency [1] | Potency [2] | Potency [3] | Potency [4] | Potency [5]

CC(=O)Nc1cccc(-c2csc(Nc3cc(C)ccn3)n2)c1
inactive: Potency [1] | Potency [5]

CC(=O)Nc1nc(C)c(-c2nc(N3CCCC(O)C3)no2)s1 (stereo unspecified)
inactive: Potency [3] | Potency [4]

NC(=O)c1cccc2[nH]c(-c3ccc(C4CCCN4)cc3F)nc12 (stereo unspecified)
inactive: Potency [3] | Potency [4] | Potency [5]

O=C(Nc1ccccc1C(=O)NC1CCCCNC1=O)c1cc2ccccc2s1 (stereo unspecified)
inactive: Potency [3] | Potency [4]

COc1ccc(-c2c(C)nn3c(NCCN4CCOCC4)cc(C)nc23)cc1OC
inactive: Potency [2] | Potency [4]

C=CC(=O)N1CCCC(n2nc(-c3ccc(Oc4ccccc4)cc3)c3c(N)ncnc32)C1 (stereo unspecified)
inactive: Potency [1] | Potency [2] | Potency [4] | Potency [5]

CCC(C(C)O)n1ncn(-c2ccc(N3CCN(c4ccc(OCC5COC(Cn6cncn6)(c6ccc(F)cc6F)C5)cc4)CC3)cc2)c1=O (stereo unspecified)
inactive: Potency [1] | Potency [4] | Potency [5]

COc1cc2ncnc(Nc3ccc(O)c(Br)c3)c2cc1OC
inactive: Potency [1] | Potency [2] | Potency [5]

CN(C)S(=O)(=O)c1ccc(NC(=S)N2CCC(C(O)(c3ccccc3)c3ccccc3)CC2)cc1
inactive: Potency [2] | Potency [3] | Potency [4]

Cc1[nH]c(/C=C2\C(=O)Nc3cc(-c4ccccc4)ccc32)c(C)c1CCC(=O)O
active: Potency [2] 6.01 µM | Potency [3] 0.67 µM
inactive: Potency [5]

COc1cc2ncc(-c3ccccc3)nc2cc1OC
inactive: Potency [3] | Potency [4]
active: Potency [1] 20.2 µM

Cc1nc2ccc(CN(C)c3ccc(C(=O)NC(CCC(=O)O)C(=O)O)s3)cc2c(=O)[nH]1 (stereo unspecified)
inactive: Potency [1] | Potency [4] | Potency [5]

CCOC(=O)c1csc(Nc2ccc(Cl)cc2)n1
inactive: Potency [3]

C[C@@H](c1ccc2nccn2c1)n1nnc2ncc(-c3cnn(C)c3)nc21
inactive: Potency [2] | Potency [3] | Potency [4] | Potency [5]

CC1(NC(=O)c2ccc(C#Cc3cccc(F)c3)cn2)COC1
inactive: Potency [2] | Potency [3] | Potency [4] | Potency [5]

COc1cc(C(=O)O)ccc1NC(=O)C1NC(CC(C)(C)C)C(C#N)(c2ccc(Cl)cc2F)C1c1cccc(Cl)c1F (stereo unspecified)
inactive: Potency [1] | Potency [3] | Potency [4] | Potency [5]

CC(C)(F)CC(NC(c1ccc(-c2ccc(S(C)(=O)=O)cc2)cc1)C(F)(F)F)C(=O)NC1(C#N)CC1 (stereo unspecified)
inactive: Potency [2] | Potency [3] | Potency [4] | Potency [5]

Cc1cc2occ(CN(C)CCN(C)Cc3cn(-c4cccc(C(F)(F)F)c4)c4ccccc34)c(=O)c2cc1C
inactive: Potency [1] | Potency [2] | Potency [4] | Potency [5]

Cc1nc2cc(C(=O)NCc3ccccn3)nn2c(C)c1Cc1cccc(Cl)c1
inactive: Potency [2] | Potency [3] | Potency [4] | Potency [5]

O=c1nc(-c2ccccn2)sc2ccccc12
inactive: Potency [1] | Potency [2] | Potency [4] | Potency [5]

Cc1cc(-c2nc3cc(F)ccc3s2)ccc1NC(=O)[C@@H](N)CCCCN
inactive: Potency [3] | Potency [4]
active: Potency [2] 1.9 µM

C=CC(C)(C)C12CC3C(=O)N4C(CC5(C(C)(C)C=C)c6ccccc6NC45)C(=O)N3C1Nc1ccccc12 (stereo unspecified)
inactive: Potency [1] | Potency [2] | Potency [4] | Potency [5]

NS(=O)(=O)c1ccc(N2N=C(c3ccccc3)CC2c2ccccc2)cc1 (stereo unspecified)
inactive: Potency [3] | Potency [4] | Potency [5]
active: Potency [1] 16.1 µM

COc1ccc2cc3c(NC(=O)c4ccco4)nn(C)c3nc2c1
inactive: Potency [2] | Potency [3] | Potency [5]

COc1ccnc(CS(=O)c2nc3cc(OC(F)F)ccc3[nH]2)c1OC (stereo unspecified)
inactive: Potency [2] | Potency [4]
active: Potency [3] 21.2 µM

O=C(Nc1cc(C(F)(F)F)cc(C(F)(F)F)c1)c1cnc(Cl)nc1C(F)(F)F
inactive: Potency [1] | Potency [3] | Potency [4] | Potency [5]

CC[C@H](C)/C=C(C)/C=C/C1=CC2=CC(=O)[C@]3(C)OC(=O)[C@@H](C(C)=O)[C@@H]3C2=CO1
inactive: Potency [2] | Potency [4] | Potency [5]

Nc1nc(Nc2ccc3c(c2)CCC(N2CCCC2)CC3)nn1-c1cc2c(nn1)-c1ccccc1CCC2 (stereo unspecified)
inactive: Potency [1] | Potency [2] | Potency [4] | Potency [5]

O=C(Nc1ccc(-c2ccnc(Nc3ccc(N4CCOCC4)cc3)n2)cc1)C1CCCN1 (stereo unspecified)
inactive: Potency [2] | Potency [4] | Potency [5]
active: Potency [3] 11.9 µM

O=C(Nc1ccccc1C(=O)Nc1ccc(CCO)cc1)c1ccc([N+](=O)[O-])cc1
inactive: Potency [1] | Potency [4] | Potency [5]

C=C1CC2OC(=O)C(=C)C2C(O)/C=C(\C)CCC1O (stereo unspecified)
inactive: Potency [1] | Potency [2] | Potency [4] | Potency [5]

COc1cc(N(C)CCN(C)C)c(N)cc1Nc1nccc(-c2cn(C)c3ccccc23)n1
inactive: Potency [1] | Potency [2] | Potency [4] | Potency [5]

COc1cc(C2OC(c3ccc(OC)c(OC)c3)C(C)C2C)ccc1O (stereo unspecified)
inactive: Potency [4] | Potency [5]

Nc1nc2c(cnn2CCCc2ccc(O)cc2)c2nc(-c3ccco3)nn12
inactive: Potency [1] | Potency [3] | Potency [4] | Potency [5]

COC(=O)c1ccc2c(c1)[nH]c1ncnc(NCCCN3CCCCC3)c12
inactive: Potency [2] | Potency [3] | Potency [4] | Potency [5]

Cn1cc(-c2cnn3c(N)c(Br)c(C4CCCNC4)nc23)cn1 (stereo unspecified)
inactive: Potency [1] | Potency [2] | Potency [4] | Potency [5]

CC(=O)O[C@@]12CO[C@@H]1C[C@H](O)[C@@]1(C)C(=O)[C@H](O)C3=C(C)[C@@H](OC(=O)[C@H](O)[C@@H](NC(=O)OC(C)(C)C)c4ccccc4)C[C@@](O)([C@@H](OC(=O)c4ccccc4)C12)C3(C)C (stereo partly specified)
inactive: Potency [2] | Potency [3] | Potency [4] | Potency [5]

COc1cc2nc(N3CCN(C(=O)COc4c(OC)cccc4C(C)C)CC3)nc(N)c2cc1OC
inactive: Potency [2] | Potency [4] | Potency [5]

CCOC(=O)N1c2ccc(C(F)(F)F)cc2C(N(Cc2cc(C(F)(F)F)cc(C(F)(F)F)c2)C(=O)OC)CC1CC (stereo unspecified)
inactive: Potency [1] | Potency [4] | Potency [5]
